For some of these results: Measured potencies and affinities stand elsewhere.
Key:
Parameters in all cases: scale not given: direction of the effect not stated beside the values
[1] = biological target: Protein translocase subunit SecA (Escherichia coli (strain K12)) (UniProt P10408); assay: Assay to Identify E. coli SecA ATPase Inhibitors; type: functional; settings: 30 µM
[2] = biological target: T1, Ubiquitin-activating enzyme e1, putative (Leishmania donovani (strain BPK282A1)) (UniProt E9BSI1); assay: Leishmania donovani Ubiquitin Activating Enzyme (LdE1); type: functional; settings: 30 µM
T1 sequence (whole entry): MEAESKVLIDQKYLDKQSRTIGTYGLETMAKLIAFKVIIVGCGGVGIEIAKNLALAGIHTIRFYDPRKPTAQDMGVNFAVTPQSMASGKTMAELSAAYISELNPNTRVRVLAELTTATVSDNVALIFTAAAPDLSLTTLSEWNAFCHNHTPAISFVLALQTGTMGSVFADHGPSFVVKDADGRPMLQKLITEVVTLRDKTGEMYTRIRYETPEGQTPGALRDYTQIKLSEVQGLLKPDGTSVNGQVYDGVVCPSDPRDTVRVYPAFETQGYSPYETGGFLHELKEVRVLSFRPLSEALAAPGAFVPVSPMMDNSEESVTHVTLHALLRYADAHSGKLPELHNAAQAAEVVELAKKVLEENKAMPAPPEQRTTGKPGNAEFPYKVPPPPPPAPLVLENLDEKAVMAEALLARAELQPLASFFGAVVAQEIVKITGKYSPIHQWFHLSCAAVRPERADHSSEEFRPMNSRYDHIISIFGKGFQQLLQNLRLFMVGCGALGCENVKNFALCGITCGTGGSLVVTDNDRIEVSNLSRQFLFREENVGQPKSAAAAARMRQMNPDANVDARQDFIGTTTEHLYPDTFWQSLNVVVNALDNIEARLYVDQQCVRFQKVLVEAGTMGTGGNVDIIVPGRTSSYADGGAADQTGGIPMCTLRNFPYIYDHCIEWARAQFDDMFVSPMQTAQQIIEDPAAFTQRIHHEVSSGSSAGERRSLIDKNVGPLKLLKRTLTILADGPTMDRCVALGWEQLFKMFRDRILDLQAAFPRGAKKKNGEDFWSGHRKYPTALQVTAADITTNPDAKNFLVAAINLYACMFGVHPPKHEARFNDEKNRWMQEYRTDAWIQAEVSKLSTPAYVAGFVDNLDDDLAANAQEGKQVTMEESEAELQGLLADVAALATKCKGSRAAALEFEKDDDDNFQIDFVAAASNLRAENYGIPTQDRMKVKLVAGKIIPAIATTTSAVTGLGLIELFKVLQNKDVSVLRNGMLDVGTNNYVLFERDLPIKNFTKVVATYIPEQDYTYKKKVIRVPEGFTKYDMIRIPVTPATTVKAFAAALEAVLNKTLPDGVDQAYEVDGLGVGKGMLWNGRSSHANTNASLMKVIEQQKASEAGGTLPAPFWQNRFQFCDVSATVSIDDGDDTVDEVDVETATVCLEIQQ

[3] = biological target: AMP-activated protein kinase, AMPK (Homo sapiens) (UniProt P54646+O43741+P54619+Q9UGJ0+Q9Y478+Q13131+Q9UGI9); assay: AMP-dependent Kinase enzyme assay. An in vitro enzyme assay that detects ADP turnover that is directly proportional to AMPK activity. This uses naive AMPK that is activated during the assay with MK-8722; type: functional; settings: 30 µM
[4] = biological target: Sialic acid-binding Ig-like lectin 9 (Homo sapiens) (UniProt Q9Y336); assay: Hs-Siglec9 ALPHAscreen SOP 20170721; settings: 10 µM
Trypanosoma cruzi = assay: Trypanosoma cruzi phosphomannomutase and mannose-1-phosphate guanylyltransferase assay; type: functional; settings: 10 µM
[5] = biological target: T2, Arginase-2, mitochondrial (Homo sapiens) (UniProt P78540); assay: in vitro enzyme assay to detect the production of urea directly proportional to the activity of Arginase II; type: functional; settings: 33.3 µM; also: in the data most compounds retested in dose-response had high values
T2 sequence (whole entry): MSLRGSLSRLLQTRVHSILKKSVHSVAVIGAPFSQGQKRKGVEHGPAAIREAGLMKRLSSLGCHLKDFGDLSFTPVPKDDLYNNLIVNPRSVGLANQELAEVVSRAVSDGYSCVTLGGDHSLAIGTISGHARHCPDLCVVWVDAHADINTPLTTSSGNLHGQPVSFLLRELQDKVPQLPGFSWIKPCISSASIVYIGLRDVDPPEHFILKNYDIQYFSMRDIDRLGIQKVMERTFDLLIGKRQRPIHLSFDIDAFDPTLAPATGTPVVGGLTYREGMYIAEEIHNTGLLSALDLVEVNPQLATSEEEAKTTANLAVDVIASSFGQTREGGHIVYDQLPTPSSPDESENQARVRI

[6] = biological target: T3, Proteasome subunit beta (Trypanosoma cruzi) (UniProt O96673); assay: Trypanosoma cruzi proteasome chymotrypsin-like activity (TcProtChymo) assay.; also: in the data most compounds retested in dose-response had high values; type: functional; settings: 9.37 µM
T3 sequence (whole entry): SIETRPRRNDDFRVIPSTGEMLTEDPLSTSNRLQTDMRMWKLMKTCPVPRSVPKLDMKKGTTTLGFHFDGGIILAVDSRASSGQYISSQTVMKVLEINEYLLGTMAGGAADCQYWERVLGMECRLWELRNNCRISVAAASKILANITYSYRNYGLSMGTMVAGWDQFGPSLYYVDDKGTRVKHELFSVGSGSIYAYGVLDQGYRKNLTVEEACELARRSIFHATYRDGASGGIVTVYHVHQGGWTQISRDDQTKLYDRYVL

Homo sapiens = species on record: Homo sapiens; assay: To identify inhibition of the IFN signalling (Jak-Stat) pathway via expression of an eGFP reporter gene under the control of an IFN-stimulated response element (ISRE) containing MxA promoter.; type: functional; settings: 30 µM
[7] = biological target: T4, Tyrosyl-tRNA synthetase, putative (Trypanosoma cruzi (strain CL Brener)) (UniProt Q4DSP6); assay: Trypanosoma cruzi tyrosyl tRNA synthetase (TcYRS) _High Tyrosine SOP; type: functional; settings: 30 µM; also: in the data most compounds retested in dose-response had high values
T4 sequence (whole entry): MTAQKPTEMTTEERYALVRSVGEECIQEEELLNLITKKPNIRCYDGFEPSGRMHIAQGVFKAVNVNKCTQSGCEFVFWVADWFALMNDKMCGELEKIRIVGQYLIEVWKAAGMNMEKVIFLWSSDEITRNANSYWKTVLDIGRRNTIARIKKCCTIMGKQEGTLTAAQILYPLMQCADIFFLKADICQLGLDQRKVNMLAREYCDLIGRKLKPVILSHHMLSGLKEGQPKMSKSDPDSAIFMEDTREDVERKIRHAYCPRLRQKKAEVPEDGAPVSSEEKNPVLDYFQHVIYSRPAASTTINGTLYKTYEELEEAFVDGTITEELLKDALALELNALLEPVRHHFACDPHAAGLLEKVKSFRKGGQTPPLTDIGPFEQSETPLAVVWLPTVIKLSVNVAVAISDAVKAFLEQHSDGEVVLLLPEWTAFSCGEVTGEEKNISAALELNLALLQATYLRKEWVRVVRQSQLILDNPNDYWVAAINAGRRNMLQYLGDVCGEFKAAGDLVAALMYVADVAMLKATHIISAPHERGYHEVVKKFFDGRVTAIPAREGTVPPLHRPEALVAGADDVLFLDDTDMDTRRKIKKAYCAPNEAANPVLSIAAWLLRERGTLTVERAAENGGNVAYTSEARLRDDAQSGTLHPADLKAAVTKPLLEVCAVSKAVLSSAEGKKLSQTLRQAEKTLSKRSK

[8] = biological target: T4, Tyrosyl-tRNA synthetase, putative (Trypanosoma cruzi (strain CL Brener)); assay: Trypanosoma cruzi tyrosyl tRNA synthetase (TcYRS) SOP; type: functional; settings: 30 µM
[9] = biological target: Chromo domain-containing protein 1 (Saccharomyces cerevisiae (strain ATCC 204508 / S288c) (Baker's yeast)) (UniProt P32657); assay: ScCHD-1 Enzyme Inhibition Assay; type: functional; settings: 30 µM; also: in the data most compounds retested in dose-response had high values
Chromo domain-containing protein 1 (Saccharomyces cerevisiae (strain ATCC 204508 / S288c) (Baker's yeast)), sequence (P32657 whole entry, the tested form may be a part): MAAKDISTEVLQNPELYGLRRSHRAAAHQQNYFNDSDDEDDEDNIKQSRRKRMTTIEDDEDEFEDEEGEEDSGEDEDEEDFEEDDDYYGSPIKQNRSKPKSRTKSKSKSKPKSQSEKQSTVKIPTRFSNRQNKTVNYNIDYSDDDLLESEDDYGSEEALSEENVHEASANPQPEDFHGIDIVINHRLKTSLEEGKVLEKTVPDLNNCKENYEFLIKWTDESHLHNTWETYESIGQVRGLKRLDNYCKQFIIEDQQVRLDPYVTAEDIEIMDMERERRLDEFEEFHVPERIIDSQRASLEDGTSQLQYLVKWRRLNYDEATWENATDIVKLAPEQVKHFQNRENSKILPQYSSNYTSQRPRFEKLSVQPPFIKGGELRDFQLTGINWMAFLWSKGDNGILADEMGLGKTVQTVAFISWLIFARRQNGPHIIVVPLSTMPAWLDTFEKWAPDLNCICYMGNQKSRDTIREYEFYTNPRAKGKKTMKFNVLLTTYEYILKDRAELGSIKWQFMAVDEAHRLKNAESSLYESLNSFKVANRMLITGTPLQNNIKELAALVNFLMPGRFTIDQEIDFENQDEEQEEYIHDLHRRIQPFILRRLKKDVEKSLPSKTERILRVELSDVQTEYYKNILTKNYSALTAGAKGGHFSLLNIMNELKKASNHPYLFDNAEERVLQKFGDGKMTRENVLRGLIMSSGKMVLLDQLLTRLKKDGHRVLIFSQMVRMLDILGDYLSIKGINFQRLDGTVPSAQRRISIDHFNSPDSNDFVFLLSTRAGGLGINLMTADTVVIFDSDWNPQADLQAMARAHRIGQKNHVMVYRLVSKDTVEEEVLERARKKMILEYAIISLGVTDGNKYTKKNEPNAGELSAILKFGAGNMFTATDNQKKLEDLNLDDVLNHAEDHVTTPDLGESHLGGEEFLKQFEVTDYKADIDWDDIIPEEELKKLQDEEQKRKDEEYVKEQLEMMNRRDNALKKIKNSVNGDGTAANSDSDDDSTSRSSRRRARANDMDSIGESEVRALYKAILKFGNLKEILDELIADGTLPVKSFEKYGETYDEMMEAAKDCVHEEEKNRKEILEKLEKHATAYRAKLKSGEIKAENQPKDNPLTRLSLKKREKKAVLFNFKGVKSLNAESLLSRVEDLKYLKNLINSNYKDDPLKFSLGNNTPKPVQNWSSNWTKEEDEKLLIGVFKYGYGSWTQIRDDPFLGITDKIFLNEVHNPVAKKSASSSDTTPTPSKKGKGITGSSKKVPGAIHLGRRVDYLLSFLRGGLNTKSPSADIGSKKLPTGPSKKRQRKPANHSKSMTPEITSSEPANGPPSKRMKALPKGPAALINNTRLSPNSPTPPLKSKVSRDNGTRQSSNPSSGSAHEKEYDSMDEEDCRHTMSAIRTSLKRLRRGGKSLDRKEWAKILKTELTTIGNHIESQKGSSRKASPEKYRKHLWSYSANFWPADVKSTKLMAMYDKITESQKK

Protein translocase subunit SecA (Escherichia coli (strain K12)), sequence (P10408 whole entry): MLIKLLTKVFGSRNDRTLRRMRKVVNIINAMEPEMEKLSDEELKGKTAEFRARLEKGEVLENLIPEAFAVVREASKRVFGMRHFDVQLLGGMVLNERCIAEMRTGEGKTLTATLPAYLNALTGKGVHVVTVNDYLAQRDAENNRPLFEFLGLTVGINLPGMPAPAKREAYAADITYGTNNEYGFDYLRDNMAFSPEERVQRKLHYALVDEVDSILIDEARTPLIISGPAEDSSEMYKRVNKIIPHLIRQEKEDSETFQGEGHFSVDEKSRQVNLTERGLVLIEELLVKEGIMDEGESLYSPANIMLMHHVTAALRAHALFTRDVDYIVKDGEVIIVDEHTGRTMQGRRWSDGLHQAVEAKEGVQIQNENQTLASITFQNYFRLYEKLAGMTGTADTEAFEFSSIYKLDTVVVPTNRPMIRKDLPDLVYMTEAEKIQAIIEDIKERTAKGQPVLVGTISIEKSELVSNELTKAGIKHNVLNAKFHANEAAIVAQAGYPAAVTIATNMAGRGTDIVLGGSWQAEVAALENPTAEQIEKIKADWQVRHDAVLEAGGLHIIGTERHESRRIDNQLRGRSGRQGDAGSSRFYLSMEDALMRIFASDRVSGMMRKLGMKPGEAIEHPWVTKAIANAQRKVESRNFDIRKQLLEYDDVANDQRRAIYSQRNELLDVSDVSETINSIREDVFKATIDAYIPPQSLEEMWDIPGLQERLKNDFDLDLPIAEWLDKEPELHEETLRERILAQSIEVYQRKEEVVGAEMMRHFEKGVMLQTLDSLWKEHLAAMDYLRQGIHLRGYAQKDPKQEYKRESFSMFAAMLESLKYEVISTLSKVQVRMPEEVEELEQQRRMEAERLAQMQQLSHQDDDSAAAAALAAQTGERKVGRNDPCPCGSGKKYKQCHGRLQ
Sialic acid-binding Ig-like lectin 9 (Homo sapiens), sequence (Q9Y336 whole entry): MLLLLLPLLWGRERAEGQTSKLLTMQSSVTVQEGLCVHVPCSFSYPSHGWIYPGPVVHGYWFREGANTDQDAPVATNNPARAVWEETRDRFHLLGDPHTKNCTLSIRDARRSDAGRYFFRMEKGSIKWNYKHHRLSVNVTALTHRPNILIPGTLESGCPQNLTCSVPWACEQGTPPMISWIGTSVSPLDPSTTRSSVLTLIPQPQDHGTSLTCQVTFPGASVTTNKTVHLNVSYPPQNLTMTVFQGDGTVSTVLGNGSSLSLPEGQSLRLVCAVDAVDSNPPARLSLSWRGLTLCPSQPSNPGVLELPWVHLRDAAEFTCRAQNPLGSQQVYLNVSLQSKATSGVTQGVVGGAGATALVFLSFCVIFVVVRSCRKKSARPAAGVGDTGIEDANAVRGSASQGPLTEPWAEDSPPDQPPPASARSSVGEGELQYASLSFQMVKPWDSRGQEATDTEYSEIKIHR

Compound | Percent Effect [1] | Percent Effect [2] | Percent Effect [3] | Percent Effect [4] | Percent Effect (Trypanosoma cruzi) | Percent Effect [5] | Percent Effect [6] | Percent Effect (Homo sapiens) | Percent Effect [7] | Percent Effect [8] | Percent Effect [9]
COc1cccc2c1ccn2CCC(=O)NCCCC(=O)O | -1.03% | 20% | 1.22% | -4.11% | -4.32% | -2.99% | 13.5% | -6.02% | 5.29% | 5.13% | -9.24%
CC(C)(CNC(=O)NCCOc1cccc(F)c1)C(N)=O | -3.85% | 7.89% | 1.82% | 8.76% | 0.94% | 2.3% | 0.167% | -5.69% | 6.37% | 17.1% | -6.58%
Cc1nc(-c2ccsc2)ccc1C(=O)NCCN1CCOCC1 | -6.91% | 10.5% | -3.72% | 7.24% | 4.32% | -0.383% | 8.02% | 1.25% | 6.37% | 19.5% | -8.61%
Cc1[nH]c(=O)[nH]c(=O)c1CN1CCCC(CCc2ccccc2)C1 (stereo unspecified) | -1.15% | 2.7% | -3.11% | 8.59% | -5.02% | 0.952% | 18.1% | -0.602% | 4.76% | 17.1% | -3.68%
Cc1nc2ccccn2c1CN(Cc1cccnc1)CC1CCCO1 (stereo unspecified) | -1.83% | -2.74% | 2.15% | 0.744% | -6.27% | 0.455% | 7.63% | 13.7% | -2.15% | -2.5% | -1.23%
CN(C)C(C)(C)CNC(=O)C(C)(C)c1ccccc1F | -0.22% | 9.72% | -4.87% | 4.5% | -4.18% | -0.442% | 13.2% | 17.2% | 4.21% | -2.56% | 105%
CNS(=O)(=O)c1ccc(C(=O)N2CCCC(n3cccn3)C2)cc1 (stereo unspecified) | -7.19% | 13.2% | -7.33% | 8.86% | 4.89% | -4.21% | 2.17% | 1.3% | 3.43% | 17.1% | -14.7%
Cc1ccc(S(=O)(=O)N2C[C@@H]3C[C@@H](NC(=O)C(C)(C)C)[C@@H]3C2)cc1 | -5.99% | 14.9% | 5.25% | 4.69% | 2.77% | -3.48% | 12.3% | 2.6% | 3.23% | 9.09% | -22.4%
CCC(=O)N1CCCC(c2cc(Nc3ncccn3)nc(C)n2)C1 (stereo unspecified) | -3.27% | 1.35% | 13.2% | -0.199% | -1.58% | -5.8% | 10.6% | -1.71% | 6.45% | 11.7% | -6.06%
CN(C)c1ccc(C(=O)NCC2(O)CCOCC2)cc1 | -4.98% | 2.7% | -2.16% | 3.55% | 3.48% | 3.33% | 13.1% | -3.96% | 5.82% | 12.2% | -5.31%
COCCOc1ncccc1C(=O)Nc1ccc(-n2cncn2)c(F)c1 | -2.86% | 10.5% | 0.415% | 9.57% | 0% | 0% | 17.5% | -26.4% | 7.35% | 12.2% | -9.99%

Source: ChEMBL document CHEMBL3988442, “University of Dundee, Small-Polar-MMV Screening Library” (2021)
